# Measurements as given in publication PMC5540273 (PLoS ONE, 2017).
# System: TNK1
# Details: concentration: 1 μM,replicates: in singlicate; n = 1
# 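Note: KINOMEscan kinase panel screen.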
row,Structure (SMILES),%Inh [%]
1,CN(c1cccc(CNc2nc(Nc3ccc4c(c3)CC(=O)N4)ncc2C(F)(F)F)c1)S(C)(=O)=O,57
2,CC(=O)Nc1ccc(-c2cc3ncnc(SCC(=O)O)c3s2)cc1,0
3,COc1cccc(OC)c1C(=O)Nc1cccc(-c2nn3ccccc3c2-c2ccnc(Nc3cccc(F)c3)n2)c1 [GSK361065],31
4,CC(C(=O)NC1CCN(c2ccnc(Nc3ccc(F)cc3)n2)C1)c1ccc(Cl)cc1 (stereo not shown) [GSK1379713],0
5,Cc1ccc(CC(=O)N2CCc3cc(-c4cn(C)c5ncnc(N)c45)ccc32)cc1 [GSK2634758],0
6,Cl.Nc1n[nH]c2cc(-c3ccccn3)ccc12 [GSK2189892],0
7,Cl.c1ccc(Oc2ccc(Nc3ccnc4cc(-c5ccc(CN6CCNCC6)o5)ccc34)cc2)nc1 [GW567142],61
8,c1ccc(Oc2ccc(Nc3ccnc4ccc(-c5ccccn5)cc34)cc2)cc1 [GW407034],28
9,COc1cccc(C2=C(Nc3cccc(Cl)c3)C(=O)NC2=O)c1 [SB-341556],32
10,C[C@@H](Oc1cc(-n2cnc3cc(-c4cnn(C)c4)ccc32)sc1C(N)=O)c1ccccc1Cl [GSK580432],59
11,O=C(Nc1n[nH]c2cc(-c3ccco3)ccc12)C1CC1 [SB-737447],0
12,COc1cc2nccc(Nc3ccc(Oc4ccccc4)cc3)c2cc1OC.Cl [GI261656],92.8
13,CN(c1ccccc1CNc1nc(Nc2ccc3c(c2)CC(=O)N3)ncc1C(F)(F)F)S(C)(=O)=O,83
14,N#Cc1cccc(C(=O)NC2CCN(c3ccnc(Nc4ccc(F)cc4)n3)C2)c1 (stereo not shown) [GSK1379708],0
15,COc1cccc(CNC(=O)NC2CCN(c3ccnc(Nc4cc(OC)c(OC)c(OC)c4)n3)C2)c1 (stereo not shown) [GSK1379765],0
16,Cc1ccc2c(-c3ccnc(Nc4ccc(C(F)(F)F)cc4)n3)cnn2n1 [GW819776],13
17,O=C(Nc1ccc(Oc2ccc3nc(NC(=O)C4CC4)cn3n2)c(F)c1)c1cccn(-c2ccccc2)c1=O,59
18,CS(=O)(=O)Nc1ccc(-c2ccnc3[nH]ccc23)cc1 [GSK993273],0
19,CNC(=O)c1ccccc1Nc1nc(Nc2cccc(CS(C)(=O)=O)c2)ncc1C.O=CO [GSK1520489],100

row,Structure (SMILES),%Inh [%]
1,O=C(Nc1cccc(C(F)(F)F)c1)c1cccc(Oc2ccc3nccn3n2)c1,36
2,COC(=O)Nc1nc2cc(Oc3ccc(NC(=O)Nc4cc(C(F)(F)F)ccc4Cl)cc3)ccc2[nH]1.Cl [GW697465],28
3,CC(C)c1nc(-c2cccc(NS(=O)(=O)c3ccccc3)c2)c(-c2ccnc(Nc3ccc4c(c3)CN(C)CC4)n2)s1 [GSK1649598],100
4,CC(=O)Nc1nc2cnc(Nc3cc(NC(=O)c4cccc(CC(C)(C)C#N)c4)ccc3C)nc2s1,7
5,CCn1c(-c2nonc2N)nc2cncc(CNC3CCNCC3)c21.Cl [SB-747651],0
6,CC(C)S(=O)(=O)N1CCN(Cc2ccc3c(c2)nc(NC(=O)c2ccsc2)n3C[C@H](O)c2ccccc2)CC1 [GW635815],79
7,COc1cc2ncn(-c3cc(OCC4CCCCC4)c(C(N)=O)s3)c2cc1OC [GSK204559],5
8,NC(=O)c1ccc(-c2cc3ncnc(SCC(=O)O)c3s2)cc1,0
9,COc1ccc(Nc2nccc(N3CCC(NC(=O)c4cccc(C#N)c4)C3)n2)cc1 (stereo not shown) [GSK1379730],0
10,CCOC(=O)N1CCC(n2cnc(-c3ccc(F)cc3)c2-c2ccnc(N)n2)CC1 [SB-219952],21
11,CCN1CCN(CCCC(=O)Nc2n[nH]c3nc(-c4ccc(O)cc4)c(Br)cc23)CC1 [SB-731579],34
12,CC(=O)c1c(-c2ccncc2)[nH]c(-c2ccncc2)c1C [GW493036],0
13,O=c1[nH]cc(-c2ccc(O)cc2)c2sc(-c3ccncc3)cc12 [GSK1033723],0
14,C[C@@H]1CCN(C(=O)N2CCCC2)C[C@@H]1N(C)c1ncnc2[nH]ccc12,69
15,CCn1c(-c2nonc2N)nc2cncc(Br)c21 [SB-738004],0
16,Cc1n[nH]c2cc(Nc3ccnc(Nc4cccc(CN5CCOCC5)c4)n3)ccc12 [GW682569],33
17,O=C(NOCC1CC1)c1cc(Br)c(F)c(F)c1Nc1ccc(I)cc1Cl,0
18,Cn1cc(-c2cccc3c(N)c(C(N)=O)nnc23)cn1,0
